Data taken from PubChem BioAssay AID1159580 (chemical genetic matrix, 2015).
Hit rate of the full screen: of about 5,500 compounds, about 2,000 (36%) were called active. Inconclusive results (about 18%) are left out. No stated cut-off is given here; in the data, active means normalized growth mostly below about 0.91 (no sharp cut-off); inconclusive means no clear call, values can overlap the other calls; inactive means mostly above about 0.92. The list shows a part of the results.

Experiment: chemical genetic growth profiling, strain panel (AID 1159580);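 further: tested at 20 µM; growth read once vehicle control cultures reached saturation at 30 °C; 1 = growth at the plate median or of vehicle wells; lower values mean less growth of the strain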
Details: S. cerevisiae deletion strains, growth OD
[1] = locus YDL101C, strain DUN1, hits give low values

Measured: normalized growth

COC(=O)c1cc(OC)c(OC)cc1NC(=O)Nc1cc(Cl)cc(Cl)c1
inactive: locus YAL013W, strain DEP1, hits give low values 0.991 | locus YBR229C, strain ROT2, hits give low values 0.998 | [1] 1.02 | locus YDL134C, strain PPH21, hits give low values 0.979 | locus YDR150W, strain NUM1, hits give low values 0.916 | locus YEL061C, strain CIN8, hits give low values 1.02 | locus YGR078C, strain PAC10, hits give low values 1.01 | locus YHR030C, strain SLT2, hits give low values 0.868 | locus YHR087W, strain rtc3, hits give low values 1.02 | locus YJL187C, strain SWE1, hits give low values 1.03 | locus YJR043C, strain POL32, hits give low values 0.959 | locus YJR075W, strain HOC1, hits give low values 0.982 | locus YKL190W, strain CNB1, hits give low values 1.01 | locus YLR039C, strain RIC1, hits give low values 1.01 | locus YLR058C, strain SHM2 (second series), hits give low values 1.01 | locus YLR085C, strain ARP6, hits give low values 0.973 | locus YLR262C, strain YPT6, hits give low values 0.972 | locus YML094W, strain GIM5, hits give low values 0.998 | locus YMR219W, strain ESC1, hits give low values 1.02 | locus YMR263W, strain SAP30, hits give low values 0.978 | locus YMR307W, strain GAS1, hits give low values 1.05 | locus YNL153C, strain GIM3, hits give low values 1.02 | locus YNL298W, strain CLA4 (second series), hits give low values 0.969 | locus YNL322C, strain KRE1, hits give low values 1.02 | locus YNR030W, strain Alg12, hits give low values 0.978 | locus YOL006C, strain TOP1, hits give low values 1.05 | locus YPL055C, strain LGE1, hits give low values 1.08 | locus YPL241C, strain CIN2, hits give low values 0.998 | locus YPR135W, strain CTF4, hits give low values 0.926

CC(C)OC(=O)Nc1cc(Cl)cc(Cl)c1
active: locus YLR113W, strain HOG1, hits give low values 0.479 | locus YPL256C, strain CLN2, hits give low values 0.682
inactive: locus YAR019C, strain CDC15, hits give low values 0.971 | locus YBL105C, strain PKC1, hits give low values 0.97 | locus YBR135W, strain CKS1, hits give low values 0.964 | locus YBR136W, strain MEC1, hits give low values 0.986 | locus YBR160W, strain CDC28, hits give low values 0.981 | locus YDL017W, strain CDC7, hits give low values 0.974 | locus YDL028C, strain MPS1, hits give low values 0.996 | [1] 0.972 | locus YDL108W, strain KIN28, hits give low values 0.98 | locus YDL132W, strain cdc53, hits give low values 0.953 | locus YDL214C, strain PRR2, hits give low values 0.864 | locus YDR052C, strain DBF4, hits give low values 0.993 | locus YDR054C, strain cdc34, hits give low values 0.939 | locus YDR226W, strain ADK1, hits give low values 0.982 | locus YDR477W, strain SNF1, hits give low values 0.873 | locus YER123W, strain YCK3, hits give low values 0.845 | locus YER133W, strain GLC7, hits give low values 0.764 | locus YFL009W, strain cdc4, hits give low values 0.96 | locus YFL029C, strain CAK1, hits give low values 0.972 | locus YFR003C, strain YPI1, hits give low values 0.972 | locus YFR019W, strain FAB1, hits give low values 0.966 | locus YFR028C, strain CDC14, hits give low values 0.985 | locus YGR040W, strain KSS1, hits give low values 0.838 | locus YGR052W, strain FMP48, hits give low values 0.822 | locus YGR092W, strain DBF2, hits give low values 0.765 | locus YHR079C, strain IRE1, hits give low values 0.754 | locus YHR082C, strain KSP1, hits give low values 0.988 | locus YHR205W, strain SCH9, hits give low values 0.777 | locus YIL147C, strain SLN1, hits give low values 0.987 | locus YJL095W, strain BCK1, hits give low values 0.716 | locus YJL128C, strain PBS2, hits give low values 0.899 | locus YJL157C, strain FAR1, hits give low values 0.902 | locus YJR016C, strain ILV3, hits give low values 0.957 | locus YJR066W, strain TOR1 (second series), hits give low values 0.883 | locus YJR066W, strain TOR1, hits give low values 0.99 | locus YKL048C, strain ELM1, hits give low values 0.864 | locus YKL067W, strain YNK1, hits give low values 0.857 | locus YKL101W, strain HSL1, hits give low values 0.888 | locus YKL193C, strain SDS22, hits give low values 0.97 | locus YKL203C, strain TOR2, hits give low values 0.944 | locus YLR133W, strain CKI1, hits give low values 0.915 | locus YLR403W, strain SFP1, hits give low values 0.853 | locus YML070W, strain DAK1, hits give low values 0.848 | locus YMR001C, strain CDC5, hits give low values 0.985 | locus YMR205C, strain PFK2 (second series), hits give low values 0.898 | locus YMR277W, strain FCP1, hits give low values 0.939 | locus YNL006W, strain LST8, hits give low values 0.968 | locus YNL020C, strain ARK1, hits give low values 0.9 | locus YNL161W, strain CBK1, hits give low values 0.969 | locus YNL183C, strain NPR1, hits give low values 0.707 | locus YNL207W, strain RIO2, hits give low values 0.975 | locus YNL222W, strain SSU72, hits give low values 0.978 | locus YNL307C, strain MCK1 (second series), hits give low values 0.868 | locus YOL078W, strain AVO1, hits give low values 0.974 | locus YOL136C, strain PFK27, hits give low values 0.849 | locus YOR061W, strain CKA2, hits give low values 0.875 | locus YOR119C, strain RIO1, hits give low values 0.85 | locus YOR231W, strain MKK1, hits give low values 0.729 | locus YOR329C, strain SCD5, hits give low values 0.976 | locus YPL031C, strain PHO85, hits give low values 0.756 | locus YPL153C, strain RAD53, hits give low values 0.8 | locus YPL204W, strain HRR25, hits give low values 0.791 | locus YPL209C, strain IPL1, hits give low values 0.973 | locus YPR025C, strain CCL1, hits give low values 0.978 | locus YPR106W, strain ISR1, hits give low values 0.959 | locus YPR111W, strain DBF20, hits give low values 0.948 | strain NNK1, hits give low values 0.963 | strain TSCII, hits give low values 0.967
